Shown are actives, neighbours in structure and some others; about 3.6% of the full set was active somewhere.
HSP90 inh – inhibitors of HSP90 luciferase refolding in rabbit reticulocyte lysate. luciferase refolding luminescence, 3 h. AID 1789. inhibition, % at 5.6 µM. actives 0.91% (n = 290,000);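 active = inhibition above the screen-wide mean plus 3 SD, computed separately per campaign, cut at about 16% in these data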;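 note: 0% = DMSO wells and 100% = 60 µM geldanamycin wells; inhibitors lower the luminescence because luciferase stays unfolded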
LGR2 inh – inhibitors of bursicon-induced Drosophila LGR2 receptor cAMP signaling; HEK293 LGR2, CRE-luciferase, bursicon-stimulated, 4 h; inhibition, % at 9.99 µM; actives 0.35% (n = 380,000); AID 720647;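 active = drop in luminescence signal, shown as inhibition above about 50% in the replicate tests, limit read from the data, passing the limit was not always enough; inconclusive = probably only some replicates passing the limit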;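 note: agonist challenge used bursicon conditioned medium at about half maximal strength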
Peg3 prom inh – Peg3 promoter activity inhibition. AID 588405. inhibition, % at 20 µM. actives 1.7% (n = 360,000). HeLa PEG-Prom luciferase reporter, luminescence, overnight;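 active = inhibition of at least 50% at 20 µM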
CF NFkB inh – blocks PAF-induced NF-kB reporter in cystic fibrosis cells. actives 0.86% (n = 360,000). KKLEB NF-kB-GFP reporter, GFP fluorescence overnight. inhibition, % at 5 µM;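 active = at least 50% inhibition at 5 µM, scaled per plate between neutral and stimulator controls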;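 note: PAF is a Pseudomonas aeruginosa culture filtrate used as stimulus; plate controls were PAF-stimulated DMSO wells for no effect and unstimulated DMSO wells for full effect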
KKLEB cytotox – CF airway cell cytotoxicity counter-screen. actives 0.36% (n = 360,000). activity change (cytotoxicity), % at 5 µM. KKLEB CF airway cells viability, ATPlite luminescence, overnight; stronger effect = lower value; cells stimulated with P. aeruginosa culture filtrate;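 active = corrected activity change at or below -50% at 5 µM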
Mdm2 MdmX PPI – disrupts the human Mdm2-MdmX interaction; O15151+Q00987; SaOS-2 split-luciferase Mdm2/MdmX complementation, luminescence; inhibition, % at 8 µM; actives 3% (n = 330,000);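 active = inhibition of at least 50% at 8 µM in the primary screen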
Target sequence (O15151 whole entry, looked up): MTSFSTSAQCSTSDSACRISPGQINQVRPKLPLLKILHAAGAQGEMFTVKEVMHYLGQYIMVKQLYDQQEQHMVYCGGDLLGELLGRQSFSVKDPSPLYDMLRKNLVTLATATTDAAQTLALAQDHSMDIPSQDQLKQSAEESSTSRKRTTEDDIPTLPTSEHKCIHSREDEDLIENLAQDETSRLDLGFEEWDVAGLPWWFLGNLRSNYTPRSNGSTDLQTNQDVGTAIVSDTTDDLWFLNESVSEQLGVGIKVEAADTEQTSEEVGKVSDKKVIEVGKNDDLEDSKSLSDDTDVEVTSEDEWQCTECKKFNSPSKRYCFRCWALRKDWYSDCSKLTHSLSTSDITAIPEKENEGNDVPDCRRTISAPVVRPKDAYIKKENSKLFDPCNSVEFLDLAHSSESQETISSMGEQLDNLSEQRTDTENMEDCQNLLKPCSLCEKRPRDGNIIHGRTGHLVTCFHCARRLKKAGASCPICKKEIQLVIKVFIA
Target sequence (Q00987 whole entry, looked up): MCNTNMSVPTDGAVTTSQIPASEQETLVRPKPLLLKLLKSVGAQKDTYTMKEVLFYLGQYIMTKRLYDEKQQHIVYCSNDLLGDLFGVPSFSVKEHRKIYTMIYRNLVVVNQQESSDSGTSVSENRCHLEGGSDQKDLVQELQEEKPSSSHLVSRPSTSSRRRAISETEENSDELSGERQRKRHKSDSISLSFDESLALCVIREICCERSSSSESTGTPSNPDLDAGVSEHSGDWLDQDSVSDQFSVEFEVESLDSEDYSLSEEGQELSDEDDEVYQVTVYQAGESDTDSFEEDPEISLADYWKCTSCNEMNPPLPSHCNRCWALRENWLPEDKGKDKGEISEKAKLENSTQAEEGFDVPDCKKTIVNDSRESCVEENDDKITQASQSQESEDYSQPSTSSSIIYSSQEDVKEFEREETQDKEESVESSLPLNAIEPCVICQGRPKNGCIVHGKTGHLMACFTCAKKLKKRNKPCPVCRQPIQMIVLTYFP
Mdm2-MdmX conf – human Mdm2/MdmX binding inhibition, confirmed; actives 55% (n = 10,000); shares compounds with Mdm2 MdmX PPI; inhibition, % at 8 µM; luminescent assay; in the data active = inhibition above about 40%
Full FLuc ctr – full-length luciferase inhibition in Mdm2/MdmX counter-screen; SaOS-2 full-length luciferase counterscreen, luminescence; shares compounds with Mdm2 MdmX PPI; inhibition, % at 8 µM; actives 77% (n = 6,200);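 active = mean inhibition at 8 µM reaching about 37%, which flags the compound as non-specific, limit read from the data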;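 note: p53-null SaOS-2 cells with luciferase driven by a doxycycline-inducible promoter; compound on cells about two nights before reading with doxycycline added after day one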
An asterisk follows results filed as active; ? = inconclusive; . = no result given.

SMILES | HSP90 inh | LGR2 inh | Peg3 prom inh | CF NFkB inh | KKLEB cytotox | Mdm2 MdmX PPI | Mdm2-MdmX conf | Full FLuc ctr
O=C(Cn1cnc2c(oc3nc4c(cc32)CCCC4)c1=O)Nc1cccc(Cl)c1 | 4 | -13 | 11 | 38 | -18 | 57* | 2 | .
CO[C@@H]1CN(C)C(=O)c2ccc(NC(=O)NC(C)C)cc2OC[C@@H](C)N(C)C[C@@H]1C | . | 40 | . | . | . | . | . | .
CCc1nc2c(cnn2-c2ccc(Cl)cc2)c(=O)n1-c1ccc2c(c1)OCCO2 | -1 | . | 30 | 6 | -4 | 56* | 22 | .
CCN1/C(=C/c2cccc[n+]2C)Sc2ccc(OC)cc21 | 1 | 13 | 22 | -42 | 3 | 74* | 48* | 78*
O=C(C[C@H]1CC[C@H](NS(=O)(=O)c2cccc(F)c2)[C@H](CO)O1)NCc1ccc2c(c1)OCO2 | . | 1 | . | . | . | . | . | .
CN(C)C(=O)c1ccc(-c2ccccc2[C@@H]2[C@@H](C#N)N(C(=O)C3CCC3)[C@H]2CO)cc1 | . | -3 | . | . | . | . | . | .
Cc1cc(C)c(NS(=O)(=O)c2ccc(NC(=O)c3cccs3)cc2)c(C)c1 | -6 | 37 | 26 | -5 | -12 | 21 | . | .
CN1C(=O)c2cc(NC(=O)c3cccc(F)c3)ccc2OC[C@H]2O[C@H](CC(=O)Nc3ccccc3)CC[C@H]21 | . | 0 | . | . | . | . | . | .
Cc1ccnc(N2C(=O)c3cccc4c([N+](=O)[O-])ccc(c34)C2=O)c1 | -2 | -10 | 108* | -5 | -5 | 100* | 6 | .
COC(=O)c1cn(NC(=O)C2CCC(C)CC2)c(=O)c2ccccc12 (stereo not drawn) | 3 | . | 4 | 3 | 5 | -15 | . | .
Cc1cc(N2CCN(C)CC2)nc2ccc(NC(=S)N3CCN(c4ccc(F)cc4)CC3)cc12 | -1 | -15 | 66* | -4 | -1 | 94* | 21 | .
CCc1ccc2nc(N(CCCN(C)C)C(=O)c3ccc(S(=O)(=O)N4CCCc5ccccc54)cc3)sc2c1 | 3 | 21 | 106* | 34 | -34 | 91* | 30 | .
Cc1ccc(C#CC[N+]2(CC#Cc3ccc(C)cc3)CCCCC2)cc1 | -1 | 23 | 97* | 35 | -24 | 55* | 50* | 52*
Brc1cc(Br)c2ncnc(N3CCCCC3)c2c1 | -1 | . | 56* | 52* | -20 | 89* | 64* | 28
O=C(C[C@H]1C[C@@H]2c3cc(NC(=O)C4CCC4)ccc3O[C@@H]2[C@@H](CO)O1)NCc1ccccc1F | . | 5 | . | . | . | . | . | .
O=C(Cn1ncc(Cl)c(Cl)c1=O)NC1CCS(=O)(=O)C1 (stereo not drawn) | 13 | -8 | -6 | -2 | 2 | 13 | . | .
Cc1cc(C)c2oc(-c3ccc(Cl)c(NC(=O)c4ccc(C#N)cc4F)c3)nc2c1 | 1 | . | -99 | 11 | -14 | 69* | -12 | .
C=C1C(=O)CC2=C1[C@](Cc1ccc(F)cc1)(C(=O)OC)N(C(=O)c1ccccc1)C2 | . | 4 | . | . | . | . | . | .
CCC(C)N(CC(=O)Nc1cccc(C)c1C)C(=O)CCl (stereo not drawn) | 6 | . | 44 | 9 | -20 | 100* | 99* | 52*
COc1ccc(S(=O)(=O)N(C)C[C@@H]2Oc3ccc(NC(=O)Nc4ccc(C(F)(F)F)cc4)cc3C(=O)N([C@H](C)CO)C[C@@H]2C)cc1 | . | 5 | . | . | . | . | . | .
COc1ccc(S(=O)(=O)N(C)C[C@@H]2OCCCC[C@@H](C)Oc3ccc(NS(=O)(=O)c4ccccc4)cc3C(=O)N([C@@H](C)CO)C[C@@H]2C)cc1 | . | 1 | . | . | . | . | . | .
COc1cccc(CN(C)C(=O)c2cc(-c3ccc(F)cc3)nc3ccccc23)c1 | -1 | . | 50 | -35 | 2 | 53* | 16 | .
O=C(CS(=O)c1ccc(C(F)(F)F)cc1[N+](=O)[O-])Oc1ccccc1 (stereo not drawn) | 7 | . | 80* | 57* | -38 | 52* | 24 | .
COc1ccc(C(=O)Oc2c(CN3CCOCC3)cc(Cl)c3cccnc23)cc1OC | -1 | 1 | . | . | . | 60* | 37 | .
O=C(Cc1ccc(S(=O)(=O)N2CCOCC2)s1)Nc1ccccc1Br | 1 | -12 | 10 | 7 | -5 | 66* | 0 | .
SMILES | HSP90 inh | LGR2 inh | Peg3 prom inh | CF NFkB inh | KKLEB cytotox | Mdm2 MdmX PPI | Mdm2-MdmX conf | Full FLuc ctr
Cc1ccc(S(=O)(=O)Nc2ccc3c(c2)C(=O)N([C@@H](C)CO)C[C@@H](C)[C@@H](CN(C)C(=O)NC(C)C)OCCCC[C@@H](C)O3)cc1 | . | 3 | . | . | . | . | . | .
CCOC(=O)c1[nH]c2ccc(Cl)cc2c1-c1ccccc1 | 5 | . | 11 | 0 | -17 | -14 | . | .
CO[C@@H]1CN(C)C(=O)c2cc(NC(=O)C3CCC3)ccc2OC[C@@H](C)N(Cc2nccs2)C[C@@H]1C | . | -9 | . | . | . | . | . | .
O=c1[nH]c(=O)n(Cc2ccco2)c2c1C(C(F)(F)F)(C(F)(F)F)N=C(CCc1ccccc1)N2 | -3 | 30 | 55* | 7 | -39 | 51* | 39 | 65*
O=C(NN=C1CCCC1)c1[nH]c2ccc(Br)cc2c1-c1ccccc1 | -1 | 12 | . | . | . | 27 | . | .
Cc1ccc(OCC(=O)NNc2c3ccccc3nc3ccccc23)cc1 | 7 | 1 | 83* | -12 | -3 | 56* | 27 | .
CCOc1ccccc1NC(=O)C(=O)N/N=C/c1cc(Br)ccc1O | 1 | 7 | 53* | 31 | -21 | 76* | 83* | 39*
Cc1ccc(Cn2c(=N)n(CC(O)COc3ccccc3)c3ccccc32)cc1 (stereo not drawn) | 9 | 8 | 29 | 18 | -4 | 69* | 76* | 62*
CCOC(=O)c1c(NC(C)=O)sc2c(OCCN(CC)CC)c(Br)ccc12 | 2 | -15 | 27 | -26 | -2 | 55* | 14 | .
CCCC(=O)NC(NC(=S)Nc1ccc(N=Nc2ccccc2)cc1)C(Cl)(Cl)Cl (stereo not drawn) | 6 | . | 39 | 14 | 10 | 86* | 89* | 32
O=C([C@@H]1[C@@H](CO)[C@@H]2Cn3c(cccc3=O)[C@@H]2N1CC1CCCC1)N1CCOCC1 | . | -10 | . | . | . | . | . | .
Cc1ccc(Nc2nc(N)c([N+](=O)[O-])c(NCc3ccccc3)n2)cc1 | 1 | -25 | 5 | 16 | -13 | 30 | . | .
Cc1ccc(NC(=S)N/N=C2\CC(C)(C)Oc3ccc(O)cc32)cc1 | -1 | 0 | 3 | 27 | 0 | 28 | . | .
CCOc1ccccc1C=NNC(=O)C(=O)NN=Cc1ccccc1OCC | . | 5 | 17 | -2 | -5 | . | . | .
CN1C(=O)/C(=C/c2cccc(Cl)c2)Sc2ccc(C(=O)N3CCCC3)cc21 | -3 | 26 | . | . | . | 73* | 13 | .
O=C(Nc1ccc(F)cc1F)c1csc(-c2ccccc2)n1 | -2 | -52 | -195 | -4 | -4 | -28 | . | .
CCCCn1nc(C(=O)Nc2ccc3c(c2)OCCO3)c2ccccc2c1=O | . | -12 | -34 | 26 | -9 | 58* | 38 | .
Cc1ccc(S(=O)(=O)/N=C2/C=C(C3C(=O)CC(C)(C)CC3=O)C(=O)c3ccccc32)cc1 | 15 | . | -133 | -2 | 3 | -9 | . | .

Screens from PubChem.
